Compound activity from PubChem BioAssay.
Hits are enriched below; roughly 19% of the tested compounds scored in any of these assays.
DT40 TDP1 no CPT – qHTS for Inhibitors of human tyrosyl-DNA phosphodiesterase 1 (TDP1): qHTS in cells in absence of CPT; DT40 Tdp1-/- hTDP1 cells, no CPT, ATP luminescence, 48 h; Potency, µM (top dose mostly 46.2 µM), actives largely listed as inhibitors; actives 15% (n = 420,000); AID 686978, 2013; further: nearly all actives have a fitted effect of over 55% in size
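Camptothecin absent (DMSO only). Human TDP1-complemented DT40 knockout cells, 400 cells/well, 37 °C for minimum 48 hr; ATP measured via CellTiter-Glo, 30 min dark incubation, luminescence.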
DT40 TDP1 CPT – DT40-hTDP1 cell growth loss with CPT. chicken DT40 Tdp1-/-;hTDP1 cells + 20 nM CPT, ATP luminescence, 48 h. Potency, µM (highest dose often 46.2 µM), actives largely listed as inhibitors. actives 12% (n = 420,000). AID 686979; further: nearly all actives have a fitted effect of over 55% in size
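Chicken DT40 Tdp1-/- cells stably complemented with human TDP1 were seeded at 400 cells/well in medium containing 20 nM camptothecin, exposed to pin-transferred compounds, and grown at 37 °C for at least 48 hr. Viability was read as ATP luminescence.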
HT1080NT lethal – kills 2HG-producing HT-1080-NT fibrosarcoma cells. HT-1080-NT fibrosarcoma viability, CellTiter-Glo ATP luminescence, 48 h. Potency, µM (highest dose often 46.1 µM), most hits filed as cytotoxic. actives 1.6% (n = 360,000). AID 686970;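 further: NT is the 2HG producing partner of a matched IDH1 knockdown line; nearly all actives have a fitted effect of over 55% in size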
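Read-out is CellTiter-Glo luminescence after 10 minutes at room temperature, following 48 hours' compound treatment of HT-1080-NT cells (750 cells/well, RPMI, 5% FBS, 37 degrees C).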
HT1080 IDH1KD tx – kills HT-1080 cells with IDH1 knockdown | AID 686971 | actives 2% (n = 360,000) | Potency, µM (doses to about 46.1 µM), usual class: cytotoxic | HT-1080 IDH1 knockdown viability, ATP luminescence, 48 h
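HT-1080-IDH1KD cells (IDH1 knocked down), 750/well in RPMI with 5% FBS, treated with compound 48 h at 37 degrees C. Viability by CellTiter-Glo luminescence, normalised to DMSO and no-cell wells; concentration-response curves classed.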
IL1B secr inh – inflammasome signaling inhibition, IL-1 beta readout; THP-1 LPS/ATP IL-1B secretion, AlphaLISA, 16 h; hits give low values; activity change, % at 57.5 µM; actives 4.7% (n = 360,000); AID 743279; in the data active means activity change below about -50%; inconclusive means mostly about -30% to -49%
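THP-1 cells pretreated 1 hr with compounds (up to 57.5 uM final), then stimulated with LPS (250 ng/mL final) plus ATP (1.25 mM final); secreted IL-1B measured by AlphaLISA after 16 hr, decreased signal indicating inhibition.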
Hits are given with their value; . = inactive; ? = inconclusive; / = no result given; [ ] = dose if it differs, or a comment. Unless noted, the call rests on the fitted dose curve; in most records, active means well fitted curve in the direction sought with a large enough effect; inconclusive means small, poorly fitted or top-dose-only effect, or another doubt; inactive means no such curve, though single readings can be large; an effect the other way counts as inactive or inconclusive.

SMILES	DT40 TDP1 no CPT	DT40 TDP1 CPT	HT1080NT lethal	HT1080 IDH1KD tx	IL1B secr inh
O=C(CSc1nccn1-c1ccc(Cl)cc1)NCc1ccc2c(c1)OCO2	.	.	.	.	.
COc1ccc(-c2cc(C(=O)N3CCc4c(cnc(C)c4CNC(=O)c4ccsc4)C3)[nH]n2)cc1	.	.[9.04 µM]	/	/	/
O=C(CSc1ncnc2[nH]ncc12)Nc1cccc(Oc2ccccc2)c1	?	?	.	.	-90
CN1CCN(Cc2coc3c(Cl)cc(Cl)cc3c2=O)CC1	.	.	.	.	.
COc1cccc(NC(=O)CSc2nc3c(sc4ccccc43)c(=O)n2CCCN2CCCC2)c1	10.3µM	?	.	.	?
CN(C(=O)COC(=O)/C=C/c1cccs1)C1CCCCC1	.	.	.	.	.
COc1ccc(N(C)C(=O)c2ccc3nc(-c4ccccc4)c(-c4ccccc4)nc3c2)cc1	18µM	?	.	.	.
CCOc1ccccc1Nc1nnc(SCc2nnc(-c3cc(OC)c(OC)c(OC)c3)o2)s1	13µM	?	.	.	?
Cc1ccc2oc(=O)c3cnn(CC(=O)N4CCN(c5ccccc5F)CC4)c3c2c1	20.6µM	?	/	/	/
CC(C)c1ccc(N2C(=O)CC(Sc3nc4ccccc4o3)C2=O)cc1 (centres undefined)	5.8µM	4.6µM	.	.	.
COc1ccc(CNC(=O)C/C(C)=N/NC(=O)c2cnccn2)cc1	.	.	.	.	.
COc1cc(-c2cc(C(=O)NCc3ccc(S(N)(=O)=O)cc3)c3ccccc3n2)cc(OC)c1OC	?	?	.	.	-61.8
Cc1ccc(-c2cc(C(=O)NCc3ccco3)c3ccccc3n2)s1	?	?	?	.[9.24 µM]	.
CC1CC(NC(=O)CC#N)CC(C)(C)C1 (centres undefined)	.	.	.	.	.
CCOC(=O)/C(=C/C=C1\Sc2cc(OCC)c(OCC)cc2N1CC)C(C)=O	4.6µM	7.3µM	.	.	.
COc1ccc(OC)c(NC(=O)c2cc(S(=O)(=O)N3CCCC3)cn2C)c1	.	.	.	.	.
CC1=C(C(=O)N(C)C)CC(CC(=O)NC2CCCCC2)C(=O)N1CCCN1CCCC1=O (centres undefined)	.	.	.	.	.
CC(=O)NC(Cc1ccccc1)C(=O)OCC(=O)c1ccc(Cl)cc1 (centres undefined)	.	.	.	.	.
Cc1cc(C)nc(/N=C(/NC(=O)c2ccccc2)Nc2ccccc2)n1	.	.	.	.	.
O=C(NCCN1CCN(c2ccccc2)CC1)c1cccn2c(=O)c3ccccc3nc12	18µM	?	.	.	.
CCN(Cc1ccccc1)S(=O)(=O)c1ccc(C(=O)N(CCCN(C)C)c2nc3cc(C)cc(C)c3s2)cc1	12µM	23µM	16µM	23µM	-100
COc1ccc(/C=C/c2nc(C#N)c(N3CCN(c4ccccc4)CC3)o2)cc1OC	.	.	/	/	/
CC(=O)c1ccccc1NC(=O)COc1ccc(N(C)S(=O)(=O)c2ccc(C)c(C)c2)cc1	11.6µM	20.6µM	.	.	.
Cc1ccc(S(=O)(=O)N(CC#N)CC#N)cc1	.	.	.	.	.
CCOc1ccccc1NC(=O)c1c(NC(=O)C(C)Oc2cccc(Cl)c2)sc2c1CCCCC2 (centres undefined)	.	.	/	/	/
SMILES	DT40 TDP1 no CPT	DT40 TDP1 CPT	HT1080NT lethal	HT1080 IDH1KD tx	IL1B secr inh
NC(N)=NCc1cccc(I)c1	2.91µM	6.51µM	.	?	.
OCC(Cc1ccccc1)Nc1c2ccccc2nc2ccccc12 (centres undefined)	16.4µM	?	.	?	-52.4
Cc1ccc(NC(=O)/C(C#N)=C/c2ccccc2Cl)cc1C	25.9µM	25.9µM	/	/	/
Cc1cccc(CSCCNC(=O)CN(c2cc(C)cc(C)c2)S(C)(=O)=O)c1	?	?	.	.	.
Cc1ccccc1C1C=C(c2ccc(Cl)cc2)Nc2nnnn21 (centres undefined)	?	.	/	/	/
CCC(C)n1c(=N)c(C(=O)NC2CCCCC2)cc2c(=O)n3ccccc3nc21 (centres undefined)	16µM	?	/	/	/
Cc1cc(/C=C(\C#N)C(=O)NCc2ccco2)c(C)[nH]1	.	.	?	.	-50.7
CCC(=O)c1ccc(OCC(=O)O)cc1	.	.	.	.	.
CCOC(=O)c1c(C)[nH]c(C)c1C(=O)COC(=O)c1cccs1	.	?	.	.	.
Cc1cc(S(=O)(=O)N(Cc2ccc(C(C)C)cc2)CC2CCCO2)ccc1-n1cnnn1 (centres undefined)	.	?	?	.	-79
O=[N+]([O-])c1ccc2[nH]ncc2c1	.	.	.	.	.
CC1CCN(CC(O)Cn2c3ccccc3c3ccccc32)CC1 (centres undefined)	?	.	.	.	-63
COc1ccc(/C=C2/CC/C(=C\c3ccc(OC)c(OC)c3OC)C2=O)c(OC)c1OC	8.2µM	?	.	.	.
CC12C=CC(=O)C=C1CCC1C2C(O)CC2(C)C1CCC2(O)C(=O)CO (centres undefined)	.	.	?	.	-59.8
CCC(C)N(C)Cc1cccc(C2(O)CCN(S(=O)(=O)c3ccc(F)c(C)c3)CC2)c1 (centres undefined)	18µM	18µM	.	.	.
CC(=O)CSc1nc2c(c(=O)[nH]c(=O)n2C)n1CCCc1ccccc1	?	.	.	.	.
CCN(CC)C(=O)c1sc2c(c1C)c(=O)n(Cc1ccccc1)c(=O)n2Cc1ccc(Cl)cc1	4.61µM	?	/	/	/
O=C(Nc1c2c(nn1-c1ccc([N+](=O)[O-])cc1)CS(=O)(=O)C2)c1ccccc1F	.	.	.	.	.
CC(=O)Nc1ccc(NC2=CC(=O)c3ccccc3C2=O)cc1	.	.	?	?	.
S=C(NCc1ccco1)NCc1ccco1	26µM	?	.	.	.
O=C(O)Cc1ccc(S(=O)(=O)Nc2ccccc2C(=O)O)cc1	.	.	.	.	.
CN(Cc1cccc2ncccc12)C(=O)c1cnn(-c2ncc3c(n2)-c2ccccc2CC3)c1C1CC1	16µM	?	/	/	/
C=C(C)C1CCC(C)=C1CC(C)(C)/C=N\n1cnnc1 (centres undefined)	21µM	10µM	.	.[9.24 µM]	.
O=C(NC(=S)NC1CCC(O)CC1)c1ccco1 (centres undefined)	.	.	.	.	.
COc1cccc(C(=O)/C(C#N)=N/Nc2cccc(-c3ccnc(C)n3)c2)c1	20.6µM	?	25.9µM	.	.
SMILES	DT40 TDP1 no CPT	DT40 TDP1 CPT	HT1080NT lethal	HT1080 IDH1KD tx	IL1B secr inh
O=C(CSc1n[nH]c(-c2ccc(F)cc2)n1)NCCc1ccccc1	?	.	/	/	/
O=C(NCC(c1ccco1)N1CCc2ccccc21)c1ccccc1F (centres undefined)	?	.	.	.	.
Cc1ccc(CNC(=O)CCC2CCCN(C(=O)c3ccc4c(c3)OCO4)C2)o1 (centres undefined)	?	.	.	.	.
O=C(NC(=S)Nc1ccc(S(=O)(=O)N2CCCCCC2)cc1)c1cccs1	21µM	?	?	.	.
Cc1nn(-c2ccccc2)c(OC(=O)c2ccc(Br)cc2)c1S(=O)(=O)c1ccccc1	.	.	/	/	/
C=CCn1c(C)csc1=Nc1ccccc1C	.	.	.	.	.
